This passage reports residual activity results from ChEMBL document CHEMBL2218924, “A broad activity screen in support of a chemogenomic map for kinase signalling research and drug discovery” (Biochem J, 2013).

For experiment [1], the target named is Serine/threonine-protein kinase MRCK beta (Homo sapiens) (UniProt Q9Y5S2). As to conditions: at 1 µM.
Experiment [2] shares this target. As to conditions: at 10 µM.
Experiment [3] concerns the target Ribosomal protein S6 kinase alpha-5 (Homo sapiens) (UniProt O75582). To be noted: at 1 µM.
The target is the same in experiment [4]. As to conditions: at 10 µM.
The target of experiment [5] is Ribosomal protein S6 kinase alpha-4 (Homo sapiens) (UniProt O75676). To be noted: at 1 µM.
Ribosomal protein S6 kinase alpha-4 (Homo sapiens), sequence (O75676 whole entry, looked up): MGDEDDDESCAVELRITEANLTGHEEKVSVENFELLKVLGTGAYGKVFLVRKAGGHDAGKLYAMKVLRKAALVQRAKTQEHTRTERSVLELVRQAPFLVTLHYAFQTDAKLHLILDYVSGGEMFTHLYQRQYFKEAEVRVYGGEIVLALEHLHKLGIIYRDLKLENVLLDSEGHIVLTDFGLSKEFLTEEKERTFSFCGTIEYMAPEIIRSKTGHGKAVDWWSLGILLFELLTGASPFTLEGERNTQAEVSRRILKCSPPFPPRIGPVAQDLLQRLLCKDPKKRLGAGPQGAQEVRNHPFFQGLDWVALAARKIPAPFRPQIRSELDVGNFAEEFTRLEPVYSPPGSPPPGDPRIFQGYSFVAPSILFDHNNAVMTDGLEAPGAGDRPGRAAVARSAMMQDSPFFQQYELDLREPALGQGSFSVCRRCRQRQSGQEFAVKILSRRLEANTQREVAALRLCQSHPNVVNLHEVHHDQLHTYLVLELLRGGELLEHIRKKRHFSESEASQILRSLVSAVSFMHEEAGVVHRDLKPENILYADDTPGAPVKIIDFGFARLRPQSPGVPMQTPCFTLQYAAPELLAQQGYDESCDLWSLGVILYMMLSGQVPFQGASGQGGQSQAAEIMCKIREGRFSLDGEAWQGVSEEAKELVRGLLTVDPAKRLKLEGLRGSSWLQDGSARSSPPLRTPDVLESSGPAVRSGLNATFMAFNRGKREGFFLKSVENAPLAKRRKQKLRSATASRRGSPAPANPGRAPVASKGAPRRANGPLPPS
Experiment [6] shares this target. As to conditions: at 10 µM.
In experiment [7] the target is SRSF protein kinase 3 (Homo sapiens) (UniProt Q9UPE1). To be noted: at 1 µM.
SRSF protein kinase 3 (Homo sapiens), sequence (Q9UPE1 whole entry): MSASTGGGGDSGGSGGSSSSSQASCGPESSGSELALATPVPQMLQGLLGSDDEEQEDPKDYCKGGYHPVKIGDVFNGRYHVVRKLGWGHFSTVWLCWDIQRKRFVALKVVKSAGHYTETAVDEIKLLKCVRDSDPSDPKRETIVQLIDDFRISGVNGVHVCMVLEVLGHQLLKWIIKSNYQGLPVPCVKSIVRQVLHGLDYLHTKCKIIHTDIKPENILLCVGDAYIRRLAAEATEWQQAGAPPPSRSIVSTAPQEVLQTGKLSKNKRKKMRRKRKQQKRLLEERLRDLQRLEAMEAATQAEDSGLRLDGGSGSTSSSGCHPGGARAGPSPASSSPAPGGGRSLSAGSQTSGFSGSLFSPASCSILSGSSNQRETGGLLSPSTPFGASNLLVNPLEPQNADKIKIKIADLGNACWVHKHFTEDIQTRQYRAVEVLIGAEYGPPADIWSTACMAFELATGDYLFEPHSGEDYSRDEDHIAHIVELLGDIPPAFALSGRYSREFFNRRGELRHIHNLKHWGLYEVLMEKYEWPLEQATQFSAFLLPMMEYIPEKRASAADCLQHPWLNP
For experiment [8] the target is unchanged. As to conditions: at 10 µM.
Experiment [9] has as its target T1, Serine/threonine-protein kinase 4 (Homo sapiens) (UniProt Q13043).
T1 sequence (whole entry): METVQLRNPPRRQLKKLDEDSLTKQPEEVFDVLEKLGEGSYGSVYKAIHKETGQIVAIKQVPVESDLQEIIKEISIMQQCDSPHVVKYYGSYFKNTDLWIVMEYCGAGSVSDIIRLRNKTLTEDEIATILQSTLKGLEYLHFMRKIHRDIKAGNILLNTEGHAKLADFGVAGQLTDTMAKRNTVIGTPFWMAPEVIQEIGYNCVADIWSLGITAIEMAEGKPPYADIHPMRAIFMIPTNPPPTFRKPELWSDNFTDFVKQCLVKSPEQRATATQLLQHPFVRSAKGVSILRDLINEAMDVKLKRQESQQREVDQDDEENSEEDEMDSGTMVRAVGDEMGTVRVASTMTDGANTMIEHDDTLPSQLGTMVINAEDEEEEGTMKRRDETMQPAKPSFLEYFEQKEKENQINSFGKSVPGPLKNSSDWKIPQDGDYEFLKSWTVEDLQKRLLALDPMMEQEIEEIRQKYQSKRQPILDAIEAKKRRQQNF
As to conditions: at 1 µM.

For experiment [10], the target named is T1, Serine/threonine-protein kinase 4 (Homo sapiens). To be noted: at 10 µM.
Experiment [11] has as its target T2, Serine/threonine-protein kinase 3 (Homo sapiens) (UniProt Q13188).
T2 sequence (whole entry): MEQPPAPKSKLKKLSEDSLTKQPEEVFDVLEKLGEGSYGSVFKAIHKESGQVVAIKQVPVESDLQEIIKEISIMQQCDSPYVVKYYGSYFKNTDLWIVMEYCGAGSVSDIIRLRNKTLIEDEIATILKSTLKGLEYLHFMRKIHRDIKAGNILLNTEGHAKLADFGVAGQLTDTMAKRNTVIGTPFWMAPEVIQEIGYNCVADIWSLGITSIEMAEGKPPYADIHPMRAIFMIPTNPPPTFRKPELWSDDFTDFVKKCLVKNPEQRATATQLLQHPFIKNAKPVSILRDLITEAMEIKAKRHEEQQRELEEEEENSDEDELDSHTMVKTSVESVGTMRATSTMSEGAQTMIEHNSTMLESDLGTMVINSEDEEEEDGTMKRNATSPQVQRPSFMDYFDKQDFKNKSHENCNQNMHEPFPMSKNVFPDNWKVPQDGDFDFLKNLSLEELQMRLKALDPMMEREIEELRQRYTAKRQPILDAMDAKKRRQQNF
As to conditions: at 1 µM.

Experiment [12] has as its target T2, Serine/threonine-protein kinase 3 (Homo sapiens). To be noted: at 10 µM.
The target of experiment [13] is Serine/threonine-protein kinase 24 (Homo sapiens) (UniProt Q9Y6E0). As to conditions: at 1 µM.
Serine/threonine-protein kinase 24 (Homo sapiens), sequence (Q9Y6E0 whole entry, looked up): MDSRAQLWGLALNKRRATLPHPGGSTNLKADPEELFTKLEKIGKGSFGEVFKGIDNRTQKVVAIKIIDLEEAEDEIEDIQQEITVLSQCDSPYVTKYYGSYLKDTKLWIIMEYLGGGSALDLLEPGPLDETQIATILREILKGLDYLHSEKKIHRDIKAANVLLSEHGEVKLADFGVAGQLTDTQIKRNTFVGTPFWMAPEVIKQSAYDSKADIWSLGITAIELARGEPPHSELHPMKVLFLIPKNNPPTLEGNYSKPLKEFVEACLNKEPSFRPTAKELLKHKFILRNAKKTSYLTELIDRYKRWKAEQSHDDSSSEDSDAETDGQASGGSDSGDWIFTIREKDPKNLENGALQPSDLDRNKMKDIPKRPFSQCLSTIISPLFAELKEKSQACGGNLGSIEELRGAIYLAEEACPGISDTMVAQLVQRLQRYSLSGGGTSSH
The target is the same in experiment [14]. As to conditions: at 10 µM.
For experiment [15], the target named is T3, Tyrosine-protein kinase Mer (Homo sapiens) (UniProt Q12866).
T3 sequence (whole entry): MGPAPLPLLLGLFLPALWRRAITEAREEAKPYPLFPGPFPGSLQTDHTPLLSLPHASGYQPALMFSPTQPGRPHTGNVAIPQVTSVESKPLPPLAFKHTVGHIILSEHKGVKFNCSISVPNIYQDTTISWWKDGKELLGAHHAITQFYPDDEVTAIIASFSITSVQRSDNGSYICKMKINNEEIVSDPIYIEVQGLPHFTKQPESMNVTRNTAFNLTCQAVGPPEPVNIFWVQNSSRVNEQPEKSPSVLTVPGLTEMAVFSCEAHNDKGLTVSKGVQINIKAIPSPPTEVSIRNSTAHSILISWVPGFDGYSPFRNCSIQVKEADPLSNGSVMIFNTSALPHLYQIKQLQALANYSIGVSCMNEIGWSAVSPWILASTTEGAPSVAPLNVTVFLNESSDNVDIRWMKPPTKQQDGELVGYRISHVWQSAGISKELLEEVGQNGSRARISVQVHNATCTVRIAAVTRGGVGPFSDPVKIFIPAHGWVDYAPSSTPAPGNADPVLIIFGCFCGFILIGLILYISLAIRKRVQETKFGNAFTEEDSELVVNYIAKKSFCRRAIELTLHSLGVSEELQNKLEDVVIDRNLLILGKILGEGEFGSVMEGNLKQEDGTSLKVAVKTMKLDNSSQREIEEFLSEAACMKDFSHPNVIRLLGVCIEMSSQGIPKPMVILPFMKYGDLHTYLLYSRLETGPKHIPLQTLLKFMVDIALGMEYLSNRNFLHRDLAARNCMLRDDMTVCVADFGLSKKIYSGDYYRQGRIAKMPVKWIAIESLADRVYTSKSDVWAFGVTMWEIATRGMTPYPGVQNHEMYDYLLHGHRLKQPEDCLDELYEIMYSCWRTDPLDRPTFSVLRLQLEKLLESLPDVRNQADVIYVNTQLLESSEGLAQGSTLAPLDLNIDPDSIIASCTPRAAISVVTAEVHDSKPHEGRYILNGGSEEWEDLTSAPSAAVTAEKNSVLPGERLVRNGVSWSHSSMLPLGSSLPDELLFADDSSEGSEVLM
As to conditions: at 1 µM.

Experiment [16] concerns the target T3, Tyrosine-protein kinase Mer (Homo sapiens). As to conditions: at 10 µM.
The target in experiment [17] is Hepatocyte growth factor receptor (Homo sapiens) (UniProt P08581). To be noted: at 1 µM.
Hepatocyte growth factor receptor (Homo sapiens), sequence (P08581 whole entry): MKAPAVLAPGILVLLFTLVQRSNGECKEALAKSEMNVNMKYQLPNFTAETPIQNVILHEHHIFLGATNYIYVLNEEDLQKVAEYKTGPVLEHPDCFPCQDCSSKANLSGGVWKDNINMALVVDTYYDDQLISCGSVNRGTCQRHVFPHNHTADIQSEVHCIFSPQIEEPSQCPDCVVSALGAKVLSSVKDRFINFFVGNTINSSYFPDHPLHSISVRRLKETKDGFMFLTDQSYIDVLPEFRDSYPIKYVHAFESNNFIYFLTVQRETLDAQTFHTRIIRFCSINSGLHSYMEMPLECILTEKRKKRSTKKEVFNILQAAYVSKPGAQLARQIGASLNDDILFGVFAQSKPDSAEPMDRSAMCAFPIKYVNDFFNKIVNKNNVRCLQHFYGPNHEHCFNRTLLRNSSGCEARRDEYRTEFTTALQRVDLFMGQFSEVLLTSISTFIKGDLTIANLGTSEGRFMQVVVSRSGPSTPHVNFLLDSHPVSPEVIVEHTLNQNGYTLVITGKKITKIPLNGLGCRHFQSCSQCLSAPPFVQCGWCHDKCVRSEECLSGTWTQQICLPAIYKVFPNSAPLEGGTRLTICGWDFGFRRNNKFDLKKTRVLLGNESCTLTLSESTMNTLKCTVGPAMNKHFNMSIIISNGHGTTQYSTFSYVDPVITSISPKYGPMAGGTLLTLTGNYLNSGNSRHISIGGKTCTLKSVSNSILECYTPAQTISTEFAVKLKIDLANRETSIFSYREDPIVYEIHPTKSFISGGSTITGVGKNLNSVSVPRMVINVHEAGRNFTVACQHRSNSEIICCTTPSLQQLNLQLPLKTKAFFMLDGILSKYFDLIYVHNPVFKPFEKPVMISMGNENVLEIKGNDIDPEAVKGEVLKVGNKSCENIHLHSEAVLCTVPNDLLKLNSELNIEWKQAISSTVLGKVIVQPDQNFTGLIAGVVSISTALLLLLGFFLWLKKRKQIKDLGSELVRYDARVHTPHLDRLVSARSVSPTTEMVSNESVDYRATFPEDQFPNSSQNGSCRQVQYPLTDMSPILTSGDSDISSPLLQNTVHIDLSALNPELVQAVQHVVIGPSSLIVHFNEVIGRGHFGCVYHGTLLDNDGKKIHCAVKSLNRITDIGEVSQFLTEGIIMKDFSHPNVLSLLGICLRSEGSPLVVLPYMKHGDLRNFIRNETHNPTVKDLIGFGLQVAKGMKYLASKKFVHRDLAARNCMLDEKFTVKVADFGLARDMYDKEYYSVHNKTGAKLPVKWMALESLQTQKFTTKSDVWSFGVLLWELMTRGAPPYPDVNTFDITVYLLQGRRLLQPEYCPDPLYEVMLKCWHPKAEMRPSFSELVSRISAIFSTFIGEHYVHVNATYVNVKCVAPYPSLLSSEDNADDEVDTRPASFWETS
The target is the same in experiment [18]. As to conditions: at 10 µM.
Experiment [19] deals with MAP kinase-interacting serine/threonine-protein kinase 2 (Homo sapiens) (UniProt Q9HBH9). To be noted: at 1 µM.
MAP kinase-interacting serine/threonine-protein kinase 2 (Homo sapiens), sequence (Q9HBH9 whole entry, looked up): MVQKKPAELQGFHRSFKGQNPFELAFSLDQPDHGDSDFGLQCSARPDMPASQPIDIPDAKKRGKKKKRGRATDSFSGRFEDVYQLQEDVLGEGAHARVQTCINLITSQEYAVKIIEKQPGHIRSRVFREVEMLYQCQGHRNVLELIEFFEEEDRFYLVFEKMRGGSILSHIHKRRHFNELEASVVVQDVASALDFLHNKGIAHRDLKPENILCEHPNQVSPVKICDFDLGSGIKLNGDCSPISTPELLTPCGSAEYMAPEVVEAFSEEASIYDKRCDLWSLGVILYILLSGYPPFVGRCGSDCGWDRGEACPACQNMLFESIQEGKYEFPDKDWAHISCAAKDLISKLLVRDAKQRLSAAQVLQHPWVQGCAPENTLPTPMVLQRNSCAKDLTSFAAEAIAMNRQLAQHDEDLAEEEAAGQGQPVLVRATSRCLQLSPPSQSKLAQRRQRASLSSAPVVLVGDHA
For experiment [20] the target is unchanged. As to conditions: at 10 µM.

Ribosomal protein S6 kinase alpha-5 (Homo sapiens), sequence (O75582 whole entry, looked up): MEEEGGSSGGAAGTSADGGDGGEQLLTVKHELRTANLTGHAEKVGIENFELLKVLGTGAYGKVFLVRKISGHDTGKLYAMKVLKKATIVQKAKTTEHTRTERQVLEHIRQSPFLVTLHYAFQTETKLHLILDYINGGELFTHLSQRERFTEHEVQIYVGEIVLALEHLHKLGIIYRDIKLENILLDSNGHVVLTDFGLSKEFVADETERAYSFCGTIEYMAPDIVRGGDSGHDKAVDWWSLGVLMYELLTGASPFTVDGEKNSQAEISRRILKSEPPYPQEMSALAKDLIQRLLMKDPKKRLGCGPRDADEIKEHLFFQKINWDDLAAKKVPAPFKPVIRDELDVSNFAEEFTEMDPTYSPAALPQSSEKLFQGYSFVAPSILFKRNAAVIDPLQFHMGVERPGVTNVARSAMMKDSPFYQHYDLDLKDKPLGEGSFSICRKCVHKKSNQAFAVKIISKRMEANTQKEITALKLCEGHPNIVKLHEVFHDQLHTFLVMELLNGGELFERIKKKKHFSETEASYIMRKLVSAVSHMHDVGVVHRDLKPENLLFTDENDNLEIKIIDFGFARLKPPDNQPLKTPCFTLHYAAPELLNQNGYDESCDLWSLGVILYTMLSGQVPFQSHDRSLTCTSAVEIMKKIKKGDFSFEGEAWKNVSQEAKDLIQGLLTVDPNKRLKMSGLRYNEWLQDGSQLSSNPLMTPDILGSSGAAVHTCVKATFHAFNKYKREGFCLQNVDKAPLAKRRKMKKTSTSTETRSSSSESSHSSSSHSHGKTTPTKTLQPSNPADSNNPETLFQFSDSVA

The term residual activity denotes the signal under treatment as a percentage of the control signal. For the compound `O=C1NC(=O)c2c1c1c3ccccc3[nH]c1c1[nH]c3cc(Br)ccc3c21`, the residual activity in [1] came to 85%; in experiment [2], 85%; in experiment [3] it was 94%; in [4] it was 84%; in experiment [5], 87%; in [6], 76%. The residual activity in experiment [7] is 92%; in experiment [8], 86%; in experiment [9], 92%; in [10] it was 38%; in experiment [11] it was 89%; in experiment [12] it was 62%. Moreover, the residual activity was determined as 92% in experiment [13]; 80% in experiment [14]; 87% in [15]; 68% in [16]; 120% in experiment [17]; 116% in experiment [18]. The residual activity stood at 48% in experiment [19] and 41% in [20].
For `NC(=O)c1ccc2[nH]c(-c3ccc(Oc4ccc(Cl)cc4)cc3)nc2c1`, the residual activity in [1] turned out to be 94%; in experiment [2], 106%; in experiment [3] it was 115%; in [4], 139%; in experiment [5], 94%; in experiment [6], 102%. The residual activity in experiment [7] amounted to 98%; in experiment [8] it was 72%; in experiment [9], 97%; in [10], 87%; in [11], 100%; in experiment [12] it was 74%. Besides, the residual activity in experiment [13] is 79%; in [14], 82%; in experiment [15] it was 95%; in experiment [16], 95%; in experiment [17] it was 128%; in experiment [18], 101%. The residual activity in experiment [19] is 61%; in [20], 19%.
For `CO[C@H]1[C@@H](OC)C[C@H](C)[C@@H](OC)C2=CC(=O)C=C(NC(=O)/C(C)=C/C=C/[C@H](OC)[C@@H](OC(N)=O)/C(C)=C/[C@@H]1C)C2=O`, the residual activity in experiment [1] was found to be 97%; in experiment [2], 77%; in experiment [3] it was 115%; in experiment [4], 97%; in experiment [5], 92%; in experiment [6] it was 104%. Further, the residual activity in experiment [7] amounted to 116%; in experiment [8], 84%; in experiment [9], 101%; in experiment [10] it was 108%; in experiment [11], 110%; in experiment [12], 102%. Besides, the residual activity in [13] came out at 68%; in [14], 72%; in experiment [15] it was 105%; in experiment [16], 93%; in [17], 114%; in [18], 82%. The values for the residual activity in [19] and in experiment [20] were 104% and 107%, respectively.
In the case of `O=Nc1c(-c2c(O)[nH]c3ccccc23)[nH]c2ccccc12`, the residual activity was 106% in experiment [1]; 103% in experiment [2]; 61% in [3]; 21% in experiment [4]; 32% in experiment [5]; 4% in experiment [6]. The residual activity in [7] turned out to be 85%; in experiment [8], 46%; in [9], 8%; in [10], 2%; in [11], 6%; in experiment [12] it was 0%. Besides, the residual activity in experiment [13] was 42%; in [14], 10%; in experiment [15], -2%; in [16], -3%; in experiment [17] it was 86%; in [18] it was 13%. Further, the residual activity came to 62% in experiment [19] and 18% in experiment [20].
In the case of `Oc1ccc(Nc2nc(-c3ccc(Cl)cc3)cs2)cc1`, the residual activity in [1] is 111%; in experiment [2] it was 129%; in experiment [3] it was 97%; in experiment [4], 107%; in [5] it was 109%; in [6], 94%. The residual activity came to 110% in [7]; 97% in experiment [8]; 78% in [9]; 87% in experiment [10]; 101% in experiment [11]; 76% in experiment [12]. Also, the residual activity in experiment [13] worked out at 94%; in experiment [14] it was 102%; in [15], 100%; in experiment [16], 90%; in experiment [17], 138%; in experiment [18], 110%. In addition, the residual activity was 96% in [19] and 80% in [20].
Regarding `Cn1cnc2cc3c(Nc4cccc(Br)c4)ncnc3cc21`, the residual activity was 88% in [1]; 92% in experiment [2]; 107% in [3]; 95% in experiment [4]; 102% in experiment [5]; 102% in experiment [6]. Besides, the residual activity worked out at 101% in experiment [7]; 81% in [8]; 97% in experiment [9]; 101% in [10]; 98% in [11]; 92% in experiment [12]. The residual activity in experiment [13] amounted to 78%; in [14], 80%; in [15] it was 79%; in experiment [16], 58%; in [17], 85%; in [18] it was 68%. Also, the residual activity amounted to 26% in [19] and 13% in [20].
